ELG1 genotox: qHTS screen for small molecules that induce genotoxicity in human embryonic kidney (HEK293T) cells expressing luciferase-tagged ELG1; 1.3% of 330,000 active; Potency, µM (doses to about 46 µM), for the others: at the highest dose activity change, positive = activation, actives largely listed as activators; HEK293T ELG1-luciferase reporter, luminescence, 16 h; further: % of control where 0% means no effect; nearly all actives have a fitted effect of over 60% in size
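Genotoxic stress is detected as increased luminescence from luciferase-tagged ELG1 in HEK293T cells, measured with ONE-Glo after a 16 hr treatment at 37 °C.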
Rab9 prom act: qHTS Assay for Rab9 Promoter Activators; Huh7 Rab9 promoter-luciferase reporter, luminescence, 24 h; Potency, µM (series often up to 9.22 µM), for the others: at the highest dose activation, negative = inhibition, hits mostly activators; 2.8% of 320,000 active; AID 485297, 2010; further: % of control where 0% means no effect; nearly all actives have a fitted effect of over 60% in size
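Stable Rab9-luc Huh7, 1500 cells/well, 2 h settle; cmpd in DMSO, 24 h, 37 °C/5% CO2; luciferase reagent 10 min RT; luminescence.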
NPC1 promoter act: qHTS Assay for NPC1 Promoter Activators; AID 485313, 2010; Potency, µM (highest dose often 9.22 µM), inactives show top-dose activation, usual class: activators; Huh7 NPC1 promoter luciferase reporter, 24 h; 2.4% of 320,000 active; further: % of control where 0% means no effect; nearly all actives have a fitted effect of over 60% in size
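Cells: Huh7 expressing luciferase under the NPC1 promoter, 1500/well. Seeded 2 h, compound added, incubated 24 h at 37 °C. Luciferase reagent, 10 min ambient, then luminescence.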
SMN2 splice up: qHTS Assay for Enhancers of SMN2 Splice Variant Expression; HEK293 SMN2-luciferase splicing reporter, luminescence, 30-36 h; Potency, µM (highest dose often 46.1 µM), inactives show at the highest dose activity change, positive = activation, usual class: activators; 2.8% of 210,000 active; AID 1458, 2008; further: % of control where 0% means no effect; nearly all actives have a fitted effect of over 55% in size
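qHTS luciferase splicing reporter: luminescence rises when SMN2 exon 7 is included in transfected HEK293 cells. Compound exposure lasted 30-36 h at 37C, with 4.5 mM final sodium butyrate as control, followed by a ONE-Glo read.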
FLuc modulator: qHTS profiling assay for firefly luciferase inhibitor/activator using purifed enzyme and Km concentrations of substrates (counterscreen for miR-21 project); Luciferin 4-monooxygenase (Photinus pyralis), P08659; purified FLuc, Km substrates, luminescence inhibition; Potency, µM (series often up to 57.5 µM), without a hit: at the highest dose activity change, negative = inhibition, usual class: inhibitors; 6.9% of 360,000 active;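 further: plate controls were vehicle for no effect and reference inhibitor for full effect; nearly all actives have a fitted effect of over 55% in size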
Target sequence (P08659 whole entry, looked up): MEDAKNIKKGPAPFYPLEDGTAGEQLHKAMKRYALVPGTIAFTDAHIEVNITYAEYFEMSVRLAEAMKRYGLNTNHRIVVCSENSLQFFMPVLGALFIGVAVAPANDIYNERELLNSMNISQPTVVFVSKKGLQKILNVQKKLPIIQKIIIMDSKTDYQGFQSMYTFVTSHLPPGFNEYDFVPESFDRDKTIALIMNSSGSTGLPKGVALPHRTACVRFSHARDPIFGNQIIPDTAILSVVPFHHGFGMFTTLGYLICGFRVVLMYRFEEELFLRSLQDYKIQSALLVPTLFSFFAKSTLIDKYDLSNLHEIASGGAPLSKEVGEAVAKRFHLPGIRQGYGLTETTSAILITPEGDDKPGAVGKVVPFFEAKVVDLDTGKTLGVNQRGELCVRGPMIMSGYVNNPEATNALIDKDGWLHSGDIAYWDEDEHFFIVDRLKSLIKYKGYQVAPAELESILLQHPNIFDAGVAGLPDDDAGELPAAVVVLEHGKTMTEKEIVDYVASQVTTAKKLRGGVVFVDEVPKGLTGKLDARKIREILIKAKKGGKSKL
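Purified P. pyralis luciferase (10nM final) with 10uM D-luciferin and 10uM ATP (Km levels) in 50mM Tris acetate pH 7.5, 10mM Mg acetate, 0.01% Tween-20, 0.05% BSA; qHTS 6-point titration, ~60 µM downward; luminescence read.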
ELG1 repair inh: qHTS screen for small molecules that inhibit ELG1-dependent DNA repair in human embryonic kidney (HEK293T) cells expressing luciferase-tagged ELG1. HEK293T ELG1-luciferase reporter, luminescence, 16 h; DNA damage induced by 5-fluorouridine. Potency, µM (top dose mostly 46.1 µM), for inactives: at the top dose activity change, negative = inhibition, usual class: inhibitors. 2.3% of 330,000 active; further: on the % scale 0 is the no-effect control and ±100 the full control effect; nearly all actives have a fitted effect of over 55% in size
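5-Fluorouridine DNA damage + compound/DMSO, 2,000 cells/well, 16 h, 37 °C/5% CO2. ONE-Glo, 30 min RT, luminescence. Readout = decrease in reporter signal.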
* hit, by the source's call; ? = inconclusive; · = no result shown; [ ] = remark or other dose. In the library only some 9.3% were active in any assay of this set; here they are far more common. The call rests on the fitted dose curve; in most records, active means well fitted curve in the direction sought with a large enough effect; inconclusive means small, poorly fitted or top-dose-only effect, or another doubt; inactive means no such curve, though single readings can be large; an effect the other way counts as inactive or inconclusive. Potency means the concentration at half of the fitted maximal effect.

SMILES	ELG1 genotox	Rab9 prom act	NPC1 promoter act	SMN2 splice up	FLuc modulator	ELG1 repair inh
CN1C(=O)C(=O)/C(=C(/O)c2ccc(Br)cc2)C1c1ccccc1F (stereo unspecified)	1%	-2%	-4%	·	-1%	-1%
O=C1c2ccccc2C(=O)N1OCc1ccccc1	-3%	-5%	4%	-4%	?	2%
CCOC(=O)C1=C(CC)Nc2ccccc2N=C1NC(=O)c1oc2ccccc2c1C	-14%	-3%	1%	-39%	-1%	?
O=C(NCc1ccco1)/C(=C/C=C/c1ccccc1)NC(=O)c1ccco1	0%	10%	-1%	-12%	-14%	-9%
Cc1cccc(C(=O)Nc2nnc(-c3ccc(C(C)(C)C)cc3)s2)c1	9%	10%	16%	1%	11µM*	8%
Cc1cc(C)cc(NC(=O)COC(=O)CCCNC(=O)c2ccc(Cl)cc2)c1	-1%	-5%	0%	16%	12µM*	17%
O=C(CSc1nnc(-c2c[nH]c3ccccc23)n1CC1CCCO1)Nc1ccc2c(c1)OCCO2 (stereo unspecified)	0%	1%	7%	17%	-17%	5%
COC(=O)CC1c2ccccc2C=C(C)N1C(=O)OC (stereo unspecified)	·	·	·	6%	·	·
COc1ccc2oc(C(=O)Nc3nc4ccccc4[nH]3)c(C)c2c1	?	0.32µM*	0.35µM*	·	0.43µM*	?
CCOC(=O)c1cc(-c2ccc(OC)cc2)nc2c1c(C)nn2CCC(N)=S	-3%	-6%	0%	-21%	-3%	12µM*
Cc1ccc(S(=O)(=O)Nc2nc(C)c(C)s2)cc1	2%	0%	2%	·	-2%	5%
Cc1ccc(SCCc2cc[n+](CC(=O)c3ccccc3)cc2)cc1	?	?	29%	·	19µM*	?
Cc1ccc(C(=O)Nc2ccc3c(c2)n(C)c(=O)c(=O)n3C)cc1	·	·	·	-6%	?	·
O=C(c1cc(COc2cccc3cnccc23)on1)N1CCCC(CCCO)C1 (stereo unspecified)	-7%	-29%	-31%	·	1%	-8%
CN(C)/C=C/C(=O)c1cnc(-c2ccccc2Cl)s1	?	1.3µM*	2µM*	13µM*	9.5µM*	?
COC(=O)[C@@H]1C[C@H]2CC[C@H](O)C[C@H]2N1Cc1ccc(Cl)cc1	0%	-5%	-4%	-11%	0%	-1%
CC(=O)OC1CC(C)N(C(=O)c2ccccc2)c2ccc(C)cc21 (stereo unspecified)	21µM*	1%	4%	?	-1%	0%
CCOc1ccc2[nH]c(C(=O)N/N=C/c3ccc(OC)cc3)cc2c1	6%	-18%	-8%	·	11µM*	?
O=C(c1cc2cc(Br)ccc2o1)N1CCOCC1	21%	?	13%	·	21µM*	?
COc1ccc(N2CCN(C(=O)c3cc4c(C)nc5ccccc5c4o3)CC2)cc1	-6%	-3%	-4%	·	-1%	?
CCOc1ccc(-c2nc(SCC(=O)Nc3cc(F)ccc3F)n3[nH]c(=O)cc3n2)cc1	·	·	·	·	-1%	·
CC(C)CCNc1nc2c(-c3ccccc3)nnn2c2ccccc12	·	·	·	-12%	3%	·
CC(=O)Nc1ccc(NC(=O)COc2cc(C)cc3oc(=O)cc(C)c23)cc1	4%	-1%	-3%	·	0%	-2%
CNS(=O)(=O)c1c(C)cc(C)c(N(C)S(=O)(=O)c2ccccc2)c1C	-6%	-7%	-6%	·	-2%	-15%
O=C(/C=C/Nc1ccc(F)c(Cl)c1)c1ccccc1	18µM*	3.5µM*	?	·	2.4µM*	?
SMILES	ELG1 genotox	Rab9 prom act	NPC1 promoter act	SMN2 splice up	FLuc modulator	ELG1 repair inh
Cc1[nH]n(-c2ccccc2)c(=O)c1N=Nc1cccc(Cl)c1	16%	17%	?	·	9.5µM*	?
Cc1ccc(C#N)c(SCC(=O)Nc2nccs2)n1	1.8µM*	0.45µM*	0.79µM*	1.8µM*	-11%	?
O=C(Nc1ccc2oc(-c3ccccc3F)nc2c1)c1ccccc1F	16%	3.5µM*	2.2µM*	·	4.8µM*	?
CCOC(=O)CC[C@H](NC(=O)Cn1cnc2c(OCc3ccccc3)ncnc21)C(=O)OCC	3%	·	·	·	·	-2%
Cc1ccc2nc(N/N=C\c3ccc([N+](=O)[O-])o3)nc(-c3ccccc3)c2c1	-19%	3%	0%	-27%	7.6µM*	21µM*
COC(=O)c1cc(CSc2nnc(-c3ccccc3)c(-c3ccccc3)n2)oc1C	-13%	-8%	-7%	-43%	1%	21µM*
Cc1ccccc1C(=O)N1CCC(C(=O)OCc2nc(N)nc(Nc3ccccc3)n2)CC1	-3%	9%	-1%	·	?	-13%
CC(=O)c1cnc2cc(-c3ccccc3)nn2c1C	2.2µM*	1.4µM*	2.5µM*	16µM*	2.4µM*	?
COc1cc2[nH]c(=O)n(CCCCCC(=O)N3CC=C(c4ccccc4)CC3)c(=O)c2cc1OC	-38%	-4%	-5%	-14%	-19%	8.2µM*
Cc1ccc(Cn2ccnc2SCC(=O)Nc2ccc3c(c2)OCO3)cc1	·	·	·	·	-14%	·
COc1cc(O)c(C(=O)O)c(O)c1	·	·	·	0%	·	·
CCC(=O)c1ccc(OCC(=O)OC(C)C(=O)NCc2ccc3c(c2)OCO3)cc1 (stereo unspecified)	2%	-2%	-3%	·	-4%	12%
CN(C(=O)c1cc(-c2ccccc2)on1)C1CCCCC1	?	2.8µM*	1.3µM*	·	8.5µM*	?
Cc1ccc(N=Nc2c(N)[nH]n3c(=O)cc(-c4ccccc4)nc23)cc1	2%	-3%	1%	-74%	9.5µM*	4%
Cc1cccnc1NC(=O)COc1ccc2c(c1)CCC2	9.2µM*	?	?	·	17µM*	?
Cc1cc(N/N=C/c2ccc(O)cc2O)nc(N2CCOCC2)n1	4%	-4%	-3%	·	7.6µM*	?
O=C(NC(=S)Nc1ccc(F)cc1)c1ccc2c(c1)OCCO2	?	0.5µM*	0.63µM*	?	1.9µM*	?
Cc1ccc(N=CC=C2OC(C)(C)C(C)(C)O2)c(C)c1	2%	-2%	0%	0%	7.6µM*	?

Screening data: PubChem BioAssay, National Center for Advancing Translational Sciences (NCATS)
